# Hits are enriched below; roughly 19% of the tested compounds scored in any of these assays.
# HT1080NT lethal – kills 2HG-producing HT-1080-NT fibrosarcoma cells; HT-1080-NT fibrosarcoma viability, CellTiter-Glo ATP luminescence, 48 h; Potency, µM (series often up to 46.1 µM), actives largely listed as cytotoxic; actives 1.6% (n = 360,000);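 further: NT is the 2HG producing partner of a matched IDH1 knockdown line; nearly all actives have a fitted effect of over 55% in size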
#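 Viability of the 2HG-overproducing fibrosarcoma line after 48 hours of compound exposure at 37 degrees C was determined by luminescence with CellTiter-Glo, and concentration-effect curves were then fitted and categorized.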
# DT40 TDP1 no CPT – qHTS for Inhibitors of human tyrosyl-DNA phosphodiesterase 1 (TDP1): qHTS in cells in absence of CPT. DT40 Tdp1-/- hTDP1 cells, no CPT, ATP luminescence, 48 h. Potency, µM (doses to about 46.2 µM), actives largely listed as inhibitors. actives 15% (n = 420,000). AID 686978, 2013; further: nearly all actives have a fitted effect of over 55% in size
#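 Compound effects on proliferation are scored in DT40 Tdp1-/-;hTDP1 cells in the absence of CPT. ATP levels (CellTiter-Glo luminescence) are recorded after a ≥48 hr, 37 °C incubation.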
# IL1B secr inh – inflammasome signaling inhibition, IL-1 beta readout; THP-1 LPS/ATP IL-1B secretion, AlphaLISA, 16 h; stronger effect = lower value; activity change, % at 57.5 µM; actives 4.7% (n = 360,000); in the data active means activity change below about -50%; inconclusive means mostly about -30% to -49%
#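 Secreted IL-1B measured by AlphaLISA bead assay after 16 h compound exposure of THP-1 cells; compounds (final up to 57.5 uM) added 1 h before LPS (250 ng/mL) and ATP (1.25 mM) stimulation; lower signal means less secretion.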
# TDP1 cell CPT – DT40-hTDP1 cell growth loss with CPT; chicken DT40 Tdp1-/-;hTDP1 cells + 20 nM CPT, ATP luminescence, 48 h; Potency, µM (titrated, usually from 46.2 µM), actives largely listed as inhibitors; actives 12% (n = 420,000); further: nearly all actives have a fitted effect of over 55% in size
#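 Chicken DT40 Tdp1-/- cells complemented with human TDP1, 400 cells/well, exposed to compounds plus 20 nM camptothecin for at least 48 h at 37 C; viability read as ATP content by CellTiter-Glo luminescence.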
# HT1080 IDH1KD tx – toxicity to HT-1080 IDH1 knockdown cells (counter line) | AID 686971 | Potency, µM (doses to about 46.1 µM), usual class: cytotoxic | HT-1080 IDH1 knockdown viability, ATP luminescence, 48 h | actives 2% (n = 360,000)
#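 Assay cells: HT-1080 with IDH1 knockdown, 750 per well, RPMI/5% FBS. Exposure: 48 h at 37 °C following 2 h pre-incubation. Read: CellTiter-Glo luminescence; fitted concentration-response, curve class assigned.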
# Numbers stand for hits; – = inactive; ? = inconclusive; · = not tested or not shown; [ ] = dose if it differs, or a comment. Unless noted, the call rests on the fitted dose curve; in most records, active means well fitted curve in the direction sought with a large enough effect; inconclusive means small, poorly fitted or top-dose-only effect, or another doubt; inactive means no such curve, though single readings can be large; an effect the other way counts as inactive or inconclusive.
SMILES,HT1080NT lethal,DT40 TDP1 no CPT,IL1B secr inh,TDP1 cell CPT,HT1080 IDH1KD tx
C#CC(CO)N(CCN(Cc1ccccc1)C(C#C)CO)Cc1ccccc1 (centres undefined),–,?,-62,?,–
O=C(COC(=O)CC1CCCC1)Nc1ccc(Cl)cc1,–,–,–,–,–
COc1cc(CC(=O)NC2CCCc3ccccc32)cc(OC)c1OC (centres undefined),–,?,–,?,–
Cc1cccc(C)c1NC(=O)C(c1ccccc1)N1CCN(C/C=C/c2ccccc2)CC1 (centres undefined),–,?,–,18µM,–
CC1(C(=O)Nc2ccc(F)cc2F)CCN1C(=O)Cc1ccccc1Cl (centres undefined),–,–,–,–,–
CC(C)Oc1ccc(CNC(=O)c2cccc(NC(=O)c3nsc4ccccc34)c2)cc1,·,9.2µM,·,4.6µM,·
CC(=O)c1ccc(N2CCN(S(=O)(=O)c3ccc4[nH]c5c(c4c3)CCCC5)CC2)cc1,·,25.9µM,·,?,·
COC(=O)c1ccsc1NC(=O)CCS(=O)(=O)c1ccc(Cl)cc1,–,18.4µM,–,?,–
Cc1ccccc1S(=O)(=O)N1C[C@H]2CON(C)[C@H]2C[C@H]1c1cccc(Oc2ccccc2)c1,–,18.4µM,–,?,–
CCO[C@H]1OC(C(=O)NCc2nc3ccccc3[nH]2)=C[C@@H](c2csc3ccccc23)[C@@H]1CCCO,?,16.4µM,–,?,?
CC(C)N(C(=O)CN1C(=O)C(=O)c2ccccc21)c1ccccc1,?,–,–,–,–
O=C(C[n+]1cccc(C(=O)Nc2ccccc2)c1)c1ccc(Cl)cc1,–,16µM,?,?,?
CCN(CC)S(=O)(=O)c1cccc(-c2nnc(SCC(N)=O)n2C)c1,–,–,–,–,–
O=c1c(-c2ccc(Cl)cc2)nc2cnc(Nc3ccccc3)nc2n1C[C@H]1CCCO1,·,–,·,–,·
COCCn1c(=O)c(-c2ccc(F)cc2)nc2cnc(OCc3ccccc3)nc21,·,–,·,–,·
COc1ccc(C(=O)NCC(c2cccs2)N2CCc3ccccc32)c(OC)c1 (centres undefined),–,15µM,–,?,–
O=[N+]([O-])c1ccc(CSc2nc3ccccc3[nH]2)cc1,–,29µM,–,?,–
O=C(Nc1ccncc1)c1cccc(S(=O)(=O)N2CCc3ccccc32)c1,–,6.5µM,?,5.8µM,?
CC1(C)CC(=O)C2=C(C1)Nc1cc3c(cc1C2c1ccc(F)cc1)OCO3 (centres undefined),–,?,–,?,–
Cc1ccc2nc(NC(=O)CN(C)S(=O)(=O)c3ccc(Br)s3)sc2c1,?,?,–,?,–
COc1ccc(NC(=O)C2CCCN2C(=O)OCc2ccccc2)cc1 (centres undefined),–,–,–,–,–
Cc1ccccc1N=C1NN=C(c2ccccc2F)CS1,?,?,–,?,–
C[C@@H]1CCCCO[C@@H](CN(C)S(=O)(=O)c2ccccc2)[C@@H](C)CN([C@H](C)CO)C(=O)c2cc(NS(=O)(=O)c3ccc(F)cc3)ccc2O1,–,21µM,–,?,–
Nc1nc(=S)c2snnc2[nH]1,·,16µM,·,11µM,·

# Screening results from PubChem BioAssay.
